Assay outcomes from PubChem BioAssay.
mHTT CaM bind: mutant huntingtin-calmodulin interaction inhibitors – biochemical, AlphaScreen, primary screen; P42858; AlphaScreen His-mHTT/GST-CaM binding, luminescence; inhibition, % at 15 µM; actives 3.6% (n = 190,000);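 also: 0% = both proteins with DMSO and 100% = one protein alone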
Target sequence (P42858 whole entry, looked up, stated change not applied): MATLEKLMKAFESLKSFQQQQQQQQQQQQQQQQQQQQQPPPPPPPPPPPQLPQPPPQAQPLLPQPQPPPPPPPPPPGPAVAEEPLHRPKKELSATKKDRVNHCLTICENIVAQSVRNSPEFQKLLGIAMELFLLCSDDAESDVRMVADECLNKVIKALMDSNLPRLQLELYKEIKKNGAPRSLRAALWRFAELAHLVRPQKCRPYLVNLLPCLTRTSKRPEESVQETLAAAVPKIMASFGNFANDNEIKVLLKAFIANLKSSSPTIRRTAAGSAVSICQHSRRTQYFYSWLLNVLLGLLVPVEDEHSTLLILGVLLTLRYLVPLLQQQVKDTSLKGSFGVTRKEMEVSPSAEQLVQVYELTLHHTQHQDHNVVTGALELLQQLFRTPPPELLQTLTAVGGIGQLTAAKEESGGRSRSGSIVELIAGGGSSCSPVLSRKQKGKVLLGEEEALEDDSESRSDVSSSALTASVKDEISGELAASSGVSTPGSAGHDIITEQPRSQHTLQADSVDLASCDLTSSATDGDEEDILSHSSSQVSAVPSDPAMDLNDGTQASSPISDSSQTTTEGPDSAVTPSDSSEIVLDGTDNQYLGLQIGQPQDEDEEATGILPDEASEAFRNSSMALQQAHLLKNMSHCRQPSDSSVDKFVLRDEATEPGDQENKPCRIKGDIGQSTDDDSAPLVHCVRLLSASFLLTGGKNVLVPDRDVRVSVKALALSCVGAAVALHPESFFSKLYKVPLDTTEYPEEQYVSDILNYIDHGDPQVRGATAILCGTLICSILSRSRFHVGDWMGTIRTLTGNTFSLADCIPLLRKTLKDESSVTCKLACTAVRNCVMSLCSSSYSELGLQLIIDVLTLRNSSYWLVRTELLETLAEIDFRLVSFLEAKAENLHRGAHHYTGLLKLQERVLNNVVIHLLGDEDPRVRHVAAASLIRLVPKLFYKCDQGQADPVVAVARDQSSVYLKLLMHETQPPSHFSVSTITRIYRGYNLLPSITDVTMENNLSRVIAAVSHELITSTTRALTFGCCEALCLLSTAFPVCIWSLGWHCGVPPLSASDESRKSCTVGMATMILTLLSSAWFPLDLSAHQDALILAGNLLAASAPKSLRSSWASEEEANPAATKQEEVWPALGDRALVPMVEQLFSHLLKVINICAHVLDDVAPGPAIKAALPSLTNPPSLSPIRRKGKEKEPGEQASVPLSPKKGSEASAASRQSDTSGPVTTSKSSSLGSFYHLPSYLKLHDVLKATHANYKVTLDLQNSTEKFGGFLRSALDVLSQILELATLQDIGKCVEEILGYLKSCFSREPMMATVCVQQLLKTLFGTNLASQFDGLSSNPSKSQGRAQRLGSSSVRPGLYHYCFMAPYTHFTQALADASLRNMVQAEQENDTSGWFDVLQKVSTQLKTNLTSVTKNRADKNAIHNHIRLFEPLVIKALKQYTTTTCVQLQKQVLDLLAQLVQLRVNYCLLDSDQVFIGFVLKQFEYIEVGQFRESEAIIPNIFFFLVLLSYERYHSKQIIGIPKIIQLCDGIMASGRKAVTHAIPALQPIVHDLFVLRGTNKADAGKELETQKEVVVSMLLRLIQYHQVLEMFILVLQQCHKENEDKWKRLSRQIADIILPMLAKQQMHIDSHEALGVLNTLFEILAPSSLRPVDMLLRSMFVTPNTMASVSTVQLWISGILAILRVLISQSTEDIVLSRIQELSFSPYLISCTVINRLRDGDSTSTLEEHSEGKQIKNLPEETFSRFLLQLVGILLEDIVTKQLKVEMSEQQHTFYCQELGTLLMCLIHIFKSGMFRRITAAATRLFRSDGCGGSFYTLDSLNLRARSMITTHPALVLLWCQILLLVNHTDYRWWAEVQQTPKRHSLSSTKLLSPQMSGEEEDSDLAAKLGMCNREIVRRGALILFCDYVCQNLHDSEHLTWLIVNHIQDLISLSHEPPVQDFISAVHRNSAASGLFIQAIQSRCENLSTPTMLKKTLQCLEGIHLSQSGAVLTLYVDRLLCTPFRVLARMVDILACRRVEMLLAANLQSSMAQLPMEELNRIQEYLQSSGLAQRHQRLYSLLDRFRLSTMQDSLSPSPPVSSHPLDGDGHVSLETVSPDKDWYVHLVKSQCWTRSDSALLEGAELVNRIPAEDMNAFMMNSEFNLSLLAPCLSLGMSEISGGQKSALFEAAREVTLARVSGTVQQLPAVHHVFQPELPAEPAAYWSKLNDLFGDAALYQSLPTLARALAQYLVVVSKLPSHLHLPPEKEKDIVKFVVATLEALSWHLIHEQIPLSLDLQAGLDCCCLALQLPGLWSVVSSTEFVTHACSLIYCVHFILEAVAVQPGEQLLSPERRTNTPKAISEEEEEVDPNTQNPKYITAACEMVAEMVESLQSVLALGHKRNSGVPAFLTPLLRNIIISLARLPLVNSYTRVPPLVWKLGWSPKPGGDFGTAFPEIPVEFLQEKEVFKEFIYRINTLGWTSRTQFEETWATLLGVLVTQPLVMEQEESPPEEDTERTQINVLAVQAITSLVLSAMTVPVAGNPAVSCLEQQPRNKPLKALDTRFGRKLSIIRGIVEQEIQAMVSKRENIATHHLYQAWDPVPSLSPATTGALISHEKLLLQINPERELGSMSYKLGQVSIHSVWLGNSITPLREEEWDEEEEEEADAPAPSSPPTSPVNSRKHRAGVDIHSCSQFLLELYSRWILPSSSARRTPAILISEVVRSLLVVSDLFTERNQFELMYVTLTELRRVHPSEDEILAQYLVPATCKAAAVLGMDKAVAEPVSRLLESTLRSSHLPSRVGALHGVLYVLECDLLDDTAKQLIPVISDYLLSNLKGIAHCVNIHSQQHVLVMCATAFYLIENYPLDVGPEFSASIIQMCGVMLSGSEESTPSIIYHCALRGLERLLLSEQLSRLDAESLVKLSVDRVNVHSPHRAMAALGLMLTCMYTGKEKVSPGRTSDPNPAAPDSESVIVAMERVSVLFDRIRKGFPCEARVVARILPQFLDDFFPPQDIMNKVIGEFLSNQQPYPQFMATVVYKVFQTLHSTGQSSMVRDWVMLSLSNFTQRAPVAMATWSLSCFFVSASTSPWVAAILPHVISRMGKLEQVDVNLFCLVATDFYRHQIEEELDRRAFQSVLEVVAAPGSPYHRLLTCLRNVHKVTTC
Pf apPOL block: Pf-apPOL inhibitors, biochemical, fluorescence. inhibition, % at 10 µM. Recombinant Pf-apPOL, molecular beacon fluorescence, 1.5 h. AID 1794808, 2022. Plasmodium falciparum apicoplast DNA polymerase (apPOL). actives 0.25% (n = 210,000)
* marks the source's active call; other numbers are inactive results; i = inactive; nt = no result shown. Rows were chosen to be rich in hits. Some 3.6% of all compounds tested hit in one or more screens of this group. Rule as the data show it: active = inhibition above about 50%; inactive = the rest.

SMILES | mHTT CaM bind | Pf apPOL block
COc1ccc(OC)c(NC(=O)c2c(NC(=O)CNCc3ccco3)sc3c2CCC3)c1 | 3 | -1
Cn1nc(C(=O)NCc2ccccc2)c2c1CCN(C(=O)COc1ccccc1)C2 | 56* | -9
CCOC(=O)Oc1ccc2c(c1)C(C)=CC(C)(C)N2 | 9 | -7
CN1CCN(Cc2c(O)ccc3c2OC(=Cc2c[nH]c4ccccc24)C3=O)CC1 | -1 | -10
Cc1cccc(-n2c(CN3CCN(C(=O)Nc4cccc(F)c4)CC3)nc3cccnc32)c1 | 15 | -2
COc1ccc(C2C3=C(CCCC3=O)Nc3nc(SC)nn32)c(OC)c1OC (centres undefined) | -6 | 2
Cc1cccc([C@H]2[C@@H]3C=CC(C)C[C@@H]3C(=O)N2Cc2ccccc2)c1 (some centres undefined) | 66* | -7
Cc1c(C(=O)NCc2ccccn2)oc2ccc(S(=O)(=O)N3CCOCC3)cc12 | 3 | 2
Cn1ccnc1SCc1ccc(Br)cc1 | 8 | -14
O=[N+]([O-])c1ccc2oc3c(c2c1)CCCC3 | -4 | -3
O=C(c1n[nH]c2c1CCCC2)N1CCc2c(nc3cc(-c4ccccc4Cl)[nH]n3c2=O)C1 | 59* | -4
CCC(=O)N1CCCC(c2ccnc(Nc3cccc(C)c3)n2)C1 (centres undefined) | 57* | -5
CCc1nc(C2CCCN(C(=O)c3ccc4ncccc4c3)C2)n[nH]1 (centres undefined) | 4 | 6
O=C(O)c1ccc(N2N=C(C(F)(F)F)/C(=C/c3ccc(-c4ccccc4[N+](=O)[O-])o3)C2=O)cc1 | 50* | 2
COc1cc(OC)c2ccc(=O)oc2c1C(CCN1CCCC(C)C1)c1ccc2c(c1)OCO2 (centres undefined) | 17 | -8
Cn1c(C(=O)NCCN2CCCCC2)cc2c1CCN(Cc1ccc(F)cc1)C2 | 47 | 2
COc1ccc(C2CC(=O)NC(Nc3nc(C)c4ccc(C)cc4n3)=N2)cc1 (centres undefined) | 68* | -11
Cc1cc(NC(=O)CSc2nnc(NC(=O)c3snnc3C)s2)no1 | -8 | -6
CCCC1CCc2c(sc(NC(=O)c3ccncc3)c2C(N)=O)C1 (centres undefined) | -5 | 66*
COC(=O)C1CN(CCc2ccccc2)CCS(=O)(=O)N1Cc1ccc(Cl)cc1 (centres undefined) | 71* | -4
COC(=O)CNC(=O)N1CCC(c2nc3ccncc3n2CC(C)C)C1 (centres undefined) | 0 | -4
COc1ccccc1NC(=O)NCCn1nc(-c2sc(C)nc2C)ccc1=O | -9 | -3
CCCCCCCC1CC(C(C)(C)C)CC/C1=N\NC(N)=O (centres undefined) | i | nt
CCOc1ccc(NC(NC(=O)c2cccs2)C(=O)c2ccccc2)cc1 (centres undefined) | 56* | -1
COc1ccc(S(=O)(=O)N2CC3CN(C(=O)C4CCOC4)CC(C2)O3)cc1 (centres undefined) | 2 | -1
SMILES | mHTT CaM bind | Pf apPOL block
COc1ccc(C(=O)Oc2cc(C)[nH]c(=O)c2[N+](=O)[O-])c(OC)c1 | 56* | 1
CCN(CC)C(=O)CSc1nc2n[nH]c(C)c2c(=N)n1-c1ccc(C)c(Cl)c1 | 14 | -3
Cc1ccc(OCC(O)CNC(C)C)cc1 (centres undefined) | -9 | 2
COc1ccc(NC(=O)c2cccnc2)cc1OC | 0 | -2
O=C(NCCCN1CCOCC1)c1cc2nc(-c3cccs3)cc(C(F)(F)Cl)n2n1 | 25 | -4
CC(=O)Nc1ccc(S(=O)(=O)NCCC2CCN(C(=O)c3ccccc3)CC2)cc1 | 39 | 0
O=C(Cc1c[nH]c2ccccc12)N(Cc1cccs1)C1(C(=O)NC2CCCCC2)CCCCC1 | 1 | 0
CCCCN1CCN(C(=O)C2CCN(c3cnn(Cc4ccccc4)c(=O)c3)CC2)CC1 | 10 | -3
O=C(CN1CCC(c2nc(-c3cccc(F)c3)no2)CC1)Nc1ccc2c(c1)OCO2 | -4 | 0
CCOc1ccc(-n2sc3c(c2=S)-c2ccc(OC)cc2NC3(C)C)cc1 | 94* | nt
COc1cc(C=Nc2ccccc2O)c([N+](=O)[O-])cc1OC | 86* | -6
N#Cc1ccccc1NC(=O)CSc1nc(-c2cccs2)cc(C(F)(F)F)c1C#N | -5 | 1
Cc1ccc(S(=O)(=O)Nc2ccc3oc4ccccc4c3c2)cc1[N+](=O)[O-] | 97* | -2
CSC1=NC(C)(C)CC2=C(C)C=C(C)C3(CC(C)(C)N=C3SC)C2=C1 (centres undefined) | 0 | nt
CC(=O)c1ccc(NC(=O)CN2CCN(Cc3nc(C(C)(C)C)cs3)CC2)cc1 | 8 | -2
CCOc1ccc(NC(=O)N2CCC3(CC2)Nc2cc(F)ccc2-n2cccc23)cc1 | 66* | 1
COCCN=C1Nc2ccccc2NC12CCCN(C(=O)c1ccccc1C)C2 (centres undefined) | 5 | -3
O=C(Nc1ccc(NC(=O)c2cccc(Br)c2)cc1)c1ccccc1 | -6 | -6
O=C(CN1C(=O)C(c2ccc(F)cc2)=NC12CCCCC2)Nc1ccc(F)c(Cl)c1 | 95* | -6
COc1cc2c(cc1OC)C(COc1ccccc1OC)N(C(=O)c1ccco1)CC2 (centres undefined) | 30 | -4
Cc1ccc(C2CC(C(F)(F)F)n3nc(C(=O)Nc4cccc(CCC#N)c4)cc3N2)cc1 (centres undefined) | 18 | -1
Fc1ccc2c(c1)C1C=CCC1C(c1ccc(Cl)cc1)N2 (centres undefined) | 75* | 0
Cc1nonc1OCC(C)(COc1nonc1C)Nc1ccc([N+](=O)[O-])cc1[N+](=O)[O-] | 12 | 4
CC1(C)CC(n2c(SCC#N)nc3c(c2=O)C2(CCCCC2)Cc2ccccc2-3)CCO1 (centres undefined) | 2 | 0
N#CC1=C(N)OC2=C(C(=O)CC(c3ccccc3)C2)C1c1c[nH]c2ccccc12 (centres undefined) | 58* | 3
SMILES | mHTT CaM bind | Pf apPOL block
O=[N+]([O-])c1ccc(-c2nc(NCc3ccco3)c3ccccc3n2)cc1 | 16 | -3
CCN(CC)c1ccc(C2SC(NC(C)=O)=NN2C(C)=O)cc1 (centres undefined) | 7 | -4
CCOC(=O)N1CCC2(CC1)N=C(c1ccc(F)cc1)CC(c1cc(Cl)ccc1O)N2 (centres undefined) | 29 | 4
Cc1cc(C)n(-c2nn3c(=O)c4ccccc4nc3c3ccccc23)n1 | -9 | 12
Cc1ccc(C2=NNC(C)(C3(C)NN=C(c4ccc(C)cc4)S3)S2)cc1 (centres undefined) | 41 | nt
CCOCCCNC(=O)NC1CCN(c2nc3ccccc3n(C)c2=O)CC1 | 5 | 2
O=C(c1cnccn1)N1CCC(c2nc(-c3ccccc3)no2)C1 (centres undefined) | -5 | -6
CC(C)(C)c1nnc(NC(=O)C2CC(=O)N(CCc3c[nH]c4ccc(Cl)cc34)C2)s1 (centres undefined) | 55* | 0
O=C(CCC1CCCCC1)Nc1c2c(nn1-c1ccc([N+](=O)[O-])cc1)CSC2 | 13 | -6
Cc1ccc(NC(=O)C2CC(=O)N(CCc3c[nH]c4ccc(Cl)cc34)C2)cc1 (centres undefined) | 62* | 2
O=C(C1CCN(Cc2cccc(OCc3ccccc3)c2)CC1)N1CCOCC1 | 1 | -4
CCC/C=C/c1ccc(CN2C(C)C(=O)N(Cc3cn(Cc4ccco4)nn3)CCS2(=O)=O)cc1 (centres undefined) | 35 | -4
O=C(c1cc2ccccc2[nH]1)N1CCC2(CC1)NC(=O)N(Cc1ccc(F)cc1)C2=O | 70* | -3
